Laboratory results published in PubChem BioAssay AID1159580 (chemical genetic matrix, 2015).
Several values for one entry are separate records, joined by “and”; a condition that tells them apart may be missing. Equal entries are not always repeated. Out of some 5,500 compounds screened, about 2,000 (36%) were called active. Inconclusive results (about 18%) are left out. No stated cut-off is given here; in the data, active means normalized growth mostly below about 0.91 (no sharp cut-off); inconclusive means no clear call, values can overlap the other calls; inactive means mostly above about 0.92. Some of the results follow.

Experiment: chemical genetic growth profiling, strain panel (AID 1159580);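 further: tested at 20 µM; growth read once vehicle control cultures reached saturation at 30 °C; 1 = growth at the plate median or of vehicle wells; lower values mean less growth of the strain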
Conditions: growth OD
[1] = S. cerevisiae deletion strains, locus YAL040C, strain CLN3, active compounds read low
[2] = S. cerevisiae deletion strains, locus YDR363W, strain ESC2, active compounds read low
[3] = S. cerevisiae deletion strains, locus YER002W, strain NOP16, active compounds read low
[4] = S. cerevisiae deletion strains, locus YGR078C, strain PAC10, active compounds read low
[5] = S. cerevisiae deletion strains, locus YMR263W, strain SAP30, active compounds read low
[6] = S. cerevisiae deletion strains, locus YMR307W, strain GAS1, active compounds read low
[7] = S. cerevisiae deletion strains, locus YNL128W, strain TEP1, active compounds read low
[8] = S. cerevisiae deletion strains, locus YNL153C, strain GIM3, active compounds read low
[9] = S. cerevisiae deletion strains, locus YNL175C, strain NOP13, active compounds read low
[10] = S. cerevisiae deletion strains, locus YNL197C, strain WHI3, active compounds read low
[11] = S. cerevisiae deletion strains, locus YNL224C, strain SQS1, active compounds read low
[12] = S. cerevisiae deletion strains, locus YNL322C, strain KRE1, active compounds read low
[13] = S. cerevisiae deletion strains, locus YOR083W, strain WHI5 (second series), active compounds read low
[14] = S. cerevisiae deletion strains, locus YPL055C, strain LGE1, active compounds read low
[15] = S. cerevisiae deletion strains, locus YPL241C, strain CIN2, active compounds read low
[16] = S. cerevisiae deletion strains, locus YDR150W, strain NUM1, active compounds read low

Measured: normalized growth

CC(=O)O[C@]1(C(C)=O)CC[C@H]2[C@@H]3C=C(Cl)C4=CC(=O)[C@@H]5C[C@@H]5[C@]4(C)[C@H]3CC[C@@]21C
inactive: [1] 0.994 | [2] 0.976 | [3] 1.02 | [4] 0.985 | [5] 0.993 | [6] 0.975 | [7] 0.993 | [8] 1.05 | [9] 1.03 | [10] 0.966 | [11] 0.975 | [12] 0.988 | [13] 0.979 | [14] 1 | [15] 1

Nc1nc2c(ncn2COC(CO)CO)c(=O)[nH]1
inactive: [1] 1.05 | S. cerevisiae deletion strains, locus YCL061C, strain MRC1 (second series), active compounds read low 1.01 | [16] 1.01 | [2] 1.03 | [3] 1.01 | [4] 0.999 | [5] 1.01 | [6] 0.99 | [7] 0.992 | [9] 1.01 | [10] 1.01 | [11] 0.997 | [13] 1.03 | [15] 1.01

COc1ccc(-c2cc(=O)c3c(O)cc(O)cc3o2)cc1O
inactive: S. cerevisiae deletion strains, locus YAL013W, strain DEP1, active compounds read low 1 | S. cerevisiae deletion strains, locus YBR021W, strain FUR4, active compounds read low 0.985 | S. cerevisiae deletion strains, locus YBR229C, strain ROT2, active compounds read low 0.987 | S. cerevisiae deletion strains, locus YCL029C, strain bik1, active compounds read low 0.997 | S. cerevisiae deletion strains, locus YDL035C, strain GPR1, active compounds read low 0.983 | S. cerevisiae deletion strains, locus YDL074C, strain BRE1, active compounds read low 0.969 | S. cerevisiae deletion strains, locus YDL101C, strain DUN1, active compounds read low 0.998 | S. cerevisiae deletion strains, locus YDL134C, strain PPH21, active compounds read low 0.993 | S. cerevisiae deletion strains, locus YDL185W, strain tfp1, active compounds read low 1.01 | S. cerevisiae deletion strains, locus YDL192W, strain arf1, active compounds read low 0.999 | S. cerevisiae deletion strains, locus YDR101C, strain arx1, active compounds read low 0.98 | [16] 1 | S. cerevisiae deletion strains, locus YDR162C, strain NBP2, active compounds read low 0.961 | S. cerevisiae deletion strains, locus YDR318W, strain mcm21, active compounds read low 0.995 | S. cerevisiae deletion strains, locus YDR388W, active compounds read low 0.993 | S. cerevisiae deletion strains, locus YDR502C, strain sam2, active compounds read low 0.975 | S. cerevisiae deletion strains, locus YEL061C, strain CIN8, active compounds read low 0.994 | S. cerevisiae deletion strains, locus YER110C, active compounds read low 1 | S. cerevisiae deletion strains, locus YER155C, strain BEM2, active compounds read low 1 | S. cerevisiae deletion strains, locus YER167W, strain BCK2, active compounds read low 0.997 | S. cerevisiae deletion strains, locus YGL078C, strain dbp3, active compounds read low 0.989 | S. cerevisiae deletion strains, locus YGL086W, strain mad1, active compounds read low 0.981 | S. cerevisiae deletion strains, locus YGL248W, strain PDE1, active compounds read low 0.997 | [4] 0.952 | S. cerevisiae deletion strains, locus YGR135W, strain pre9, active compounds read low 0.962 | S. cerevisiae deletion strains, locus YGR229C, strain SMI1, active compounds read low 0.937 | S. cerevisiae deletion strains, locus YGR252W, strain gcn5, active compounds read low 0.96 | S. cerevisiae deletion strains, locus YHR030C, strain SLT2, active compounds read low 0.997 and 1.02 | S. cerevisiae deletion strains, locus YHR079C, strain IRE1 (second series), active compounds read low 0.983 | S. cerevisiae deletion strains, locus YHR079C, strain IRE1, active compounds read low 1.01 | S. cerevisiae deletion strains, locus YHR094C, strain hxt1, active compounds read low 1 | S. cerevisiae deletion strains, locus YHR129C, strain ARP1, active compounds read low 0.989 | S. cerevisiae deletion strains, locus YHR200W, strain rpn10, active compounds read low 0.99 | S. cerevisiae deletion strains, locus YIL066C, strain RNR3, active compounds read low 0.987 | S. cerevisiae deletion strains, locus YIL073C, strain SPO22, active compounds read low 1.02 | S. cerevisiae deletion strains, locus YIL125W, strain kgd1, active compounds read low 0.995 | S. cerevisiae deletion strains, locus YIR030C, strain dcg1, active compounds read low 0.991 | S. cerevisiae deletion strains, locus YJL095W, strain BCK1, active compounds read low 0.944 and 0.996 | S. cerevisiae deletion strains, locus YJL134W, strain LCB3, active compounds read low 0.998 | S. cerevisiae deletion strains, locus YJL168C, strain set2, active compounds read low 0.998 | S. cerevisiae deletion strains, locus YJL187C, strain SWE1 (second series), active compounds read low 0.967 | S. cerevisiae deletion strains, locus YJR043C, strain POL32, active compounds read low 0.998 | S. cerevisiae deletion strains, locus YJR066W, strain TOR1, active compounds read low 0.986 | S. cerevisiae deletion strains, locus YJR075W, strain HOC1, active compounds read low 1.04 | S. cerevisiae deletion strains, locus YKL009W, strain mrt4, active compounds read low 0.89 | S. cerevisiae deletion strains, locus YKL068W, active compounds read low 0.968 | S. cerevisiae deletion strains, locus YKL190W, strain CNB1, active compounds read low 0.993 | S. cerevisiae deletion strains, locus YKR001C, strain vps1, active compounds read low 1 | S. cerevisiae deletion strains, locus YLR039C, strain RIC1, active compounds read low 0.928 | S. cerevisiae deletion strains, locus YLR058C, strain SHM2, active compounds read low 0.989 | S. cerevisiae deletion strains, locus YLR102C, strain apc9, active compounds read low 0.995 | S. cerevisiae deletion strains, locus YLR113W, strain HOG1, active compounds read low 0.888 | S. cerevisiae deletion strains, locus YLR262C, strain YPT6, active compounds read low 0.921 | S. cerevisiae deletion strains, locus YLR268W, strain sec22, active compounds read low 0.944 | S. cerevisiae deletion strains, locus YLR330W, strain CHS5, active compounds read low 0.999 | S. cerevisiae deletion strains, locus YLR342W, strain FKS1 (second series), active compounds read low 1.02 | S. cerevisiae deletion strains, locus YLR371W, strain rom2, active compounds read low 0.99 | S. cerevisiae deletion strains, locus YLR418C, strain cdc73, active compounds read low 0.925 | S. cerevisiae deletion strains, locus YML016C, strain PPZ1, active compounds read low 0.991 | S. cerevisiae deletion strains, locus YML032C, strain rad52, active compounds read low 1.01 | S. cerevisiae deletion strains, locus YML124C, strain tub3, active compounds read low 0.988 | S. cerevisiae deletion strains, locus YMR078C, strain ctf18, active compounds read low 1 | S. cerevisiae deletion strains, locus YMR223W, strain ubp8, active compounds read low 0.993 | [5] 0.982 | [6] 1.08 | S. cerevisiae deletion strains, locus YNL067W, strain RPL9B, active compounds read low 0.983 | [7] 0.988 | [8] 0.958 | S. cerevisiae deletion strains, locus YNL183C, strain NPR1, active compounds read low 0.921 | S. cerevisiae deletion strains, locus YNL233W, strain BNI4, active compounds read low 0.947 | S. cerevisiae deletion strains, locus YNL250W, strain rad50, active compounds read low 1 | S. cerevisiae deletion strains, locus YNL271C, strain bni1, active compounds read low 1 | S. cerevisiae deletion strains, locus YNL298W, strain CLA4, active compounds read low 1.03 | S. cerevisiae deletion strains, locus YNL307C, strain MCK1, active compounds read low 1 | [12] 0.996 | S. cerevisiae deletion strains, locus YNR052C, strain pop2, active compounds read low 0.994 | S. cerevisiae deletion strains, locus YOL006C, strain TOP1, active compounds read low 0.973 | S. cerevisiae deletion strains, locus YOL012C, strain htz1 0.983 | S. cerevisiae deletion strains, locus YOL147C, strain pex11, active compounds read low 0.992 | S. cerevisiae deletion strains, locus YOR061W, strain CKA2, active compounds read low 1 | S. cerevisiae deletion strains, locus YOR069W, strain VPS5, active compounds read low 0.998 | S. cerevisiae deletion strains, locus YOR136W, strain idh2, active compounds read low 0.993 | S. cerevisiae deletion strains, locus YOR144C, strain elg1, active compounds read low 0.997 | S. cerevisiae deletion strains, locus YOR184W, strain ser1, active compounds read low 0.982 | S. cerevisiae deletion strains, locus YOR231W, strain MKK1, active compounds read low 1.01 | S. cerevisiae deletion strains, locus YOR316C, strain cot1, active compounds read low 0.989 | [14] 0.97 | [15] 1 | S. cerevisiae deletion strains, locus YPL256C, strain CLN2, active compounds read low 0.993 | S. cerevisiae deletion strains, locus YPR119W, strain clb2, active compounds read low 0.993 | S. cerevisiae deletion strains, locus YPR141C, strain kar3, active compounds read low 1.01 | S. cerevisiae deletion strains, locus YPR163C, strain tif3, active compounds read low 1.01 | S. cerevisiae deletion strains, locus YPR167C, strain met16, active compounds read low 0.991 | S. cerevisiae deletion strains, strain wtn01, active compounds read low 0.977 | S. cerevisiae strains, strain wild type, active compounds read low 0.99
active: S. cerevisiae deletion strains, locus YKL085W, strain MDH1 (second series), active compounds read low 0.913 | S. cerevisiae deletion strains, locus YKL085W, strain MDH1, active compounds read low 0.913
